The nature of the assay: chemical genetic growth profiling, strain panel (AID 1159580).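 Also: tested at 20 µM; growth read once vehicle control cultures reached saturation at 30 °C; 1 = growth at the plate median or of vehicle wells; lower values mean less growth of the strain.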 The conditions noted are these: S. cerevisiae deletion strains, growth OD.
The mark [1] stands for this setting: locus YHR030C, strain SLT2, hits give low values.

Among all 5,500 compounds or so, about 2,000 (36%) were called active. Roughly 18% stayed inconclusive and do not appear here. The list shows a part of the results. A number with no mark means an inactive call. Rule as the data show it: active = normalized growth mostly below about 0.91 (no sharp cut-off); inconclusive = no clear call, values can overlap the other calls; inactive = mostly above about 0.92.

Take `COc1ccc(Oc2cc(C)nc3ccccc23)cc1`: the normalized growth reads like this: (locus YAL013W, strain DEP1, hits give low values) 1.01; (locus YBR229C, strain ROT2, hits give low values) 1; (locus YDL101C, strain DUN1, hits give low values) 1.02; (locus YDL134C, strain PPH21, hits give low values) 0.989; (locus YDR150W, strain NUM1, hits give low values) 1.02; (locus YEL061C, strain CIN8, hits give low values) 0.884 (active). Besides, the normalized growth (locus YGR078C, strain PAC10, hits give low values) is 1.01; the normalized growth under setting [1] was 0.269 (active); the normalized growth (locus YHR087W, strain rtc3, hits give low values) was 0.999; the normalized growth (locus YJR043C, strain POL32, hits give low values) is 1; the normalized growth (locus YJR075W, strain HOC1, hits give low values) is 1.02; the normalized growth (locus YKL190W, strain CNB1, hits give low values) is 0.906 (active). Moreover, the normalized growth reads like this: (locus YLR039C, strain RIC1, hits give low values) 0.606 (active); (locus YLR058C, strain SHM2 (second series), hits give low values) 1; (locus YLR085C, strain ARP6, hits give low values) 0.527 (active); (locus YLR262C, strain YPT6, hits give low values) 0.701 (active); (locus YML094W, strain GIM5, hits give low values) 0.941; (locus YMR219W, strain ESC1, hits give low values) 1.01. Further, the normalized growth (locus YMR263W, strain SAP30, hits give low values) is 1.02; the normalized growth (locus YNL153C, strain GIM3, hits give low values) is 0.991; the normalized growth (locus YNL298W, strain CLA4 (second series), hits give low values) was 0.876; the normalized growth (locus YNL322C, strain KRE1, hits give low values) is 1.01; the normalized growth (locus YNR030W, strain Alg12, hits give low values) was 0.967; the normalized growth (locus YPL055C, strain LGE1, hits give low values) was 1.02. In addition, the normalized growth is 0.845 (active) (locus YPL241C, strain CIN2, hits give low values) and 0.397 (active) (locus YPR135W, strain CTF4, hits give low values).
For `CCOc1ccc2nc(S(N)(=O)=O)sc2c1`, the normalized growth runs as follows: under setting [1], 0.978; (locus YHR079C, strain IRE1, hits give low values) 0.969; (locus YJL095W, strain BCK1, hits give low values) 1.02; (locus YJR066W, strain TOR1, hits give low values) 0.924; (locus YLR113W, strain HOG1, hits give low values) 1.05; (locus YNL183C, strain NPR1, hits give low values) 0.927. Further, the normalized growth is 0.955 (locus YOR231W, strain MKK1, hits give low values) and 0.963 (locus YPL256C, strain CLN2, hits give low values).

Values taken from PubChem BioAssay AID1159580 (chemical genetic matrix, 2015).
